Compound activity from PubChem BioAssay.
ssDAF-12 act – activators of S. stercoralis DAF-12 nuclear receptor | HEK293 ssDAF-12/GRIP1 lit1-tk-luc reporter, luminescence; % of 3 µM dafachronic acid response | activation, % at 6.8 µM | 370,000 compounds, 1% hits | AID 652126;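 active = activation above the mean over all tested compounds plus 3 SD, cut at about 0.9% in these data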;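 also: 0% = DMSO-only wells and 100% = 3 µM delta7-dafachronic acid wells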
hgDAF12 agonist – activates the H. glycines DAF-12 receptor ligand-binding domain. 370,000 compounds, 1.8% hits. HEK293 GAL4-hgDAF12 UAS-luciferase reporter, agonist luminescence; normalized to butyrate control. AID 687014. activation, % at 6.8 µM;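 active = activation above a cutoff set at the mean of all screened compounds plus 3 SD, cut at about 10% in these data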;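 also: 0% = DMSO wells and 100% = sodium butyrate wells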
DAX1 inh-1 – blocks DAX1 repression of SF-1 activated StAR promoter. HEK293T StAR-luciferase reporter, SF-1/DAX-1 repression relief. inhibition, % at 6.8 µM. 370,000 compounds, 1.1% hits;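 active = inhibition above the mean over all tested compounds plus 3 SD, cut at about 3.6% in these data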;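 also: 0% = DAX-1 cells with DMSO and 100% = cells lacking DAX-1 with DMSO; higher inhibition means more luminescence from relief of DAX-1 repression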
hcDAF12 agonist – activators of H. contortus DAF-12 nuclear receptor; HEK293 hcDAF-12 lit1-tk-luc reporter, luminescence; 0% DMSO, 100% Δ7-dafachronic acid; AID 652067; 370,000 compounds, 1.4% hits; activation, % at 6.8 µM;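 active = activation above the mean of all tested compounds plus 3 SD, cut at about 5.5% in these data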;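 also: 100% = response to 3 µM Δ7-dafachronic acid high control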
DAX1 inh-2 – inhibits human nuclear receptor DAX1. 340,000 compounds, 0.99% hits. AID 504766. inhibition, % at 6.75 µM. HEK293 Gal4-DAX1 luciferase reporter, luminescence;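 active = inhibition above the mean over all tested compounds plus 3 SD, cut at about 4.2% in these data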;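 also: 0% = DAX1-transfected cells with DMSO and 100% = empty-vector control cells with DMSO; inhibition shows as a rise in luminescence from relieved DAX1 repression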
Target sequence (P51843 207-470 limits assumed): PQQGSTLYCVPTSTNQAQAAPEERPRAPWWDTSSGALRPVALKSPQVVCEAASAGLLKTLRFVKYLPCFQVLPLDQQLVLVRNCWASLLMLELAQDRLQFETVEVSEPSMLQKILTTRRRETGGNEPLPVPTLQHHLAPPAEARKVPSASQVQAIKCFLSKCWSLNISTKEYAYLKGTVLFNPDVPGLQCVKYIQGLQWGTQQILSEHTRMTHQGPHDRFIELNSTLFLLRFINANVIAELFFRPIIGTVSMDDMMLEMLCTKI
DAX1 conf – confirmation of human DAX1 (NR0B1) inhibitors; shares compounds with DAX1 inh-1; inhibition, % at 6.8 µM; HEK293T StAR-promoter luciferase reporter, SF-1/DAX-1 repression; 2,400 compounds, 87% hits; AID 652134;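 active = inhibition above the average of every tested compound plus 3 SD, cut at about 3.8% in these data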;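 also: 0% = DAX-1 cells with DMSO and 100% = no DAX-1 control cells with DMSO; active compounds raise luminescence by relieving repression of the StAR reporter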
Target sequence (P51843 whole entry, looked up): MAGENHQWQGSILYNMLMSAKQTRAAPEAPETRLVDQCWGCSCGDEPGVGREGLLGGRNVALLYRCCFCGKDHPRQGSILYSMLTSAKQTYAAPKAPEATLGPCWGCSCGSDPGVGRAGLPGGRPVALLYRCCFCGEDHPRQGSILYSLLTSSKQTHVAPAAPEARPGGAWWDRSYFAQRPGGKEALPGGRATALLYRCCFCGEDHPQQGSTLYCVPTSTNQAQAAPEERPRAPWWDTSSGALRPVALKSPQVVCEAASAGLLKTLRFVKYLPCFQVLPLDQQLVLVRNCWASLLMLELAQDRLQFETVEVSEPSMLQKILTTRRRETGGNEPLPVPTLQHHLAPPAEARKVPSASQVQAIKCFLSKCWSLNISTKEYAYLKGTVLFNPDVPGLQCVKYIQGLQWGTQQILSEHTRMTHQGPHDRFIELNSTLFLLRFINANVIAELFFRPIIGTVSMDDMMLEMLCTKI
SF1 mutant ctr – nonselective inhibitor or artifact in SF-1 mutant DAX1 counter-screen; shares compounds with DAX1 inh-1; HEK293 StAR-luciferase, SF-1 AF2 mutant, luminescence; inhibition, % at 6.8 µM; 2,400 compounds, 78% hits; AID 652136;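 active = inhibition above the mean of all tested compounds plus 3 SD, cut at about 3% in these data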;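 also: 0% = DAX-1 transfected cells with DMSO and 100% = cells without DAX-1 with DMSO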
LXRb hcDAF ctr – activates human LXR-beta, counter-screen for hcDAF-12 agonists; activation, % at 6.8 µM; shares compounds with hcDAF12 agonist; AID 743027; 3,400 tested, under 10 active; HEK293 Gal4-LXR tk-luc reporter, luminescence, 24 h; normalized: DMSO 0%, positive control 100%;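 active = mean percent activation of the reporter above a cutoff set as the average over tested compounds plus their standard deviation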
hcDAF12 ag – hcDAF-12 agonism, confirmation assay | shares compounds with hcDAF12 agonist | HEK293 hcDAF-12 lit1-tk-luc reporter, luminescence; % of Δ7-dafachronic acid response | activation, % at 6.8 µM | 3,400 compounds, 61% hits;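 active = mean activation across triplicate tests above the threshold derived from the earlier primary screen, cut at about 5.5% in these data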;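 also: 0% = DMSO only wells and 100% = 3 µM Δ7-dafachronic acid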
hgDAF12 ag – hgDAF-12 agonism, confirmation assay; shares compounds with hgDAF12 agonist; HEK293 GAL4-hgDAF12 luciferase reporter, agonist mode; percent of butyrate response; activation, % at 6.8 µM; 3,300 compounds, 80% hits;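 active = mean activation over triplicate wells above the hit cutoff derived from the earlier primary screen, cut at about 11% in these data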;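 also: 0% = DMSO low control and 100% = 2 mM sodium butyrate high control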
LXRb DAF12 ctr – LXR-beta agonism as DAF-12 counter-screen; shares compounds with hgDAF12 agonist; HEK293 Gal4-LXR luciferase reporter, 24 h; 3,300 tested, under 10 active; AID 743051; activation, % at 6.8 µM;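 active = mean activation of the triplicate above a set limit carried over from the primary screen, none filed active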
Numbers without * were called inactive; · = no result given. The list is not random: actives were taken first. Their share in the collection is about 4.1%.

SMILES	ssDAF-12 act	hgDAF12 agonist	DAX1 inh-1	hcDAF12 agonist	DAX1 inh-2	DAX1 conf	SF1 mutant ctr	LXRb hcDAF ctr	hcDAF12 ag	hgDAF12 ag	LXRb DAF12 ctr
O=S(=O)(NCCc1ccccc1)c1ccc(-n2cnnn2)cc1	-1.1	2.8	-0.2	1.1	1.3	·	·	·	·	·	·
COc1ccc(-c2nc3ccccc3s2)cc1NC(C)=O	0.4	19.1*	8.9*	9.6*	2.0	8.2*	4.0*	0.9	7.8*	16.3*	0.7
CC(c1ccon1)N(C)Cc1cn(Cc2ccccc2)nc1-c1ccc2c(c1)OCO2 (centres undefined)	-1.3	-2.3	-0.8	-1.2	0.0	·	·	·	·	·	·
Cc1cc(Cl)ccc1NC(=O)CCN1C(=O)NC(C)(C)C1=O	-0.7	2.0	0.0	-0.3	0.4	·	·	·	·	·	·
Cc1ccc(-c2nc3cc(N)ccc3o2)cc1Br	-0.1	14.9*	1.2	6.7*	3.4	·	·	1.8	8.0*	18.7*	1.0
Clc1cnc(N/N=C/c2ccco2)c(Cl)c1	0.3	11.1*	4.8*	7.9*	1.0	14.5*	8.8*	1.3	8.0*	·	·
Clc1ccc(OCc2cc(-c3ccccc3)no2)c(Cl)c1	0.9*	14.6*	7.5*	7.2*	-0.7	9.3*	1.2	1.6	10.0*	6.5	0.9
O=C(CCN1C(=O)NC2(CCCC2)C1=O)Nc1ccc(-c2nc3ccccc3s2)cc1	1.0*	13.1*	5.8*	7.7*	-1.0	12.8*	5.8*	1.3	7.6*	·	·
Cc1ccc(NC(=O)N2CCc3ccccc32)cc1C	1.2*	15.6*	7.4*	14.9*	-2.2	16.5*	8.4*	2.2	9.4*	24.5*	1.2
O=C(NC1=NCCS1)c1csc2ccccc12	1.1*	17.4*	4.5*	8.3*	2.9	12.2*	8.1*	1.6	10.0*	18.9*	0.9
O=C(O)CNC(=O)/C(=C\c1ccc2c(c1)OCO2)NC(=O)c1ccc(Br)cc1	-0.7	3.9	0.6	-1.9	·	·	·	·	·	·	·
Cc1ccc(-c2onc3ccc(C4OCCO4)cc23)cc1	-0.1	13.8*	5.3*	4.4	-2.6	0.8	-6.2	·	·	2.9	0.1
CC(C)n1nnnc1C1(C)Cn2nccc2C(=O)N1Cc1cccc(C(F)(F)F)c1 (centres undefined)	-1.2	5.2	-0.2	-1.6	·	·	·	·	·	·	·
CCNC(=O)CSc1nnc(CN2CCCCCC2=O)n1-c1ccccn1	-0.9	-2.8	0.6	0.4	0.2	·	·	·	·	·	·
O=C(Nc1ccc2c(c1)CCC2)c1ccccc1Br	0.5	17.9*	6.8*	7.2*	7.6*	13.7*	6.6*	1.5	5.3	17.5*	0.8
COc1cc(SC)ccc1C(=O)Nc1nccs1	1.3*	17.0*	4.7*	11.5*	-0.7	15.2*	5.6*	2.2	13.6*	16.6*	1.0
CSc1c(N(C)C)c(=O)c1=S	-1.1	-0.7	0.0	-0.4	·	·	·	·	·	·	·
CC(=O)Nc1ccc(C(=O)COC(=O)C2CC2C)c(F)c1 (centres undefined)	1.0*	17.8*	10.8*	3.1	2.4	10.3*	4.6*	·	·	10.2	0.7
O=C(Nc1nc2ccccc2[nH]1)NC1CCCCC1	0.6	15.8*	16.4*	5.8*	-0.2	17.6*	9.7*	·	·	21.1*	1.1
Cc1cc(/C=N/NC(N)=S)c(C)n1-c1ccc(Cl)c(Cl)c1	-1.4	-0.4	-2.0	-3.1	-3.1	·	·	·	·	·	·
N/C(=N\C(=S)Nc1ccc2c(c1)OCO2)c1ccccc1	1.7*	20.9*	21.4*	6.8*	·	14.3*	8.8*	2.1	10.1*	·	·
O=C(Nc1ccccn1)c1ccc2c(=O)n3c(nc2c1)CCCCC3	0.5	19.5*	6.2*	4.9	-0.8	7.7*	3.8*	·	·	14.6*	0.7
COc1cc(NC(=O)CNc2cccc(S(=O)(=O)N3CCOCC3)c2)cc(OC)c1	-1.0	-2.2	-1.1	-1.0	-0.5	·	·	·	·	·	·
Cc1c(C(=O)Nc2ccccc2)csc1-c1ccccc1	1.7*	20.0*	6.0*	8.1*	0.5	16.0*	5.6*	2.3	6.5*	24.8*	1.2
O=C(COC(=O)CCC(=O)c1cccs1)Nc1ccccc1[N+](=O)[O-]	-0.1	1.6	0.3	3.5	-0.5	·	·	·	·	·	·
SMILES	ssDAF-12 act	hgDAF12 agonist	DAX1 inh-1	hcDAF12 agonist	DAX1 inh-2	DAX1 conf	SF1 mutant ctr	LXRb hcDAF ctr	hcDAF12 ag	hgDAF12 ag	LXRb DAF12 ctr
CC1Cn2c(COc3ccccc3)nnc2S1 (centres undefined)	-1.4	-1.6	-0.3	-1.2	3.4	·	·	·	·	·	·
Cc1cc(C)n(-c2nc3ccccc3s2)n1	-0.7	6.0	0.0	-0.7	-0.5	·	·	·	·	·	·
Cc1cccc(C(=O)NC2=NCCS2)c1	1.2*	17.8*	4.6*	2.2	1.6	13.1*	8.1*	·	·	13.8*	0.6
O=C(NNCc1ccccc1)c1ccccc1	0.6	16.1*	6.1*	2.8	3.1	12.6*	5.8*	·	·	12.1*	0.6
O=C1NC(=Nc2ccc(O)cc2)S/C1=C/c1ccco1	-0.6	-1.0	-2.0	2.1	-0.6	·	·	·	·	·	·
N=NC(=O)c1ccccc1Nc1c(O)[nH]c2ccccc12	2.3*	14.5*	6.1*	12.9*	-2.8	11.4*	7.8*	1.5	14.3*	15.7*	1.1
c1csc(C2Nc3ccccc3-c3nc4ccccc4n32)c1 (centres undefined)	0.1	9.6	2.4	2.5	-1.2	·	·	·	·	·	·
CCN(Cc1ccccc1)c1ccc(/C=C(\C#N)c2ccccn2)cc1	2.1*	27.0*	5.1*	9.3*	3.0	3.7*	5.7*	0.9	3.7	12.7*	0.6
CN(C)c1ccc(N=Nc2nccs2)cc1	2.2*	18.3*	7.0*	9.7*	-0.3	15.8*	5.9*	1.7	10.9*	19.8*	0.8
COc1ccc(Cl)cc1Nc1cc(C)nc2nc(C)nn12	-0.8	-2.3	-0.1	-2.2	0.5	·	·	·	·	·	·
Clc1ccc(CN2CCN(N=Cc3cccc(OCc4ccccc4)c3)CC2)cc1	-1.6	0.0	-1.8	0.4	·	·	·	·	·	·	·
